# Reference: PubChem BioAssay (Tox21)
# A number with no mark means an inactive call. Results filed as inconclusive are left out. Where a call stands in place of a potency, no number is given. Activity calls are given as the source filed them. Unless noted, calls come from the whole dose curve; as a rule, active = well fitted curve in the direction sought with a large enough effect in the repeat runs; inconclusive = weak or mixed curves; inactive = no such curve, though single readings can be large; an effect the other way counts as inactive or inconclusive.
# Experiments:
# [1] = qHTS assay for small molecules that induce genotoxicity in human embryonic kidney cells expressing luciferase-tagged ATAD5 (AID 651632); note: nearly all actives have a fitted effect of over 15% in size
# Method in brief: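 DMSO vehicle served as the control. HEK293T reporter cells, 16 hr at 37C, then 30 min Amplite at room temperature; ATAD5 induction is measured as luciferase activity.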
# [2] = qHTS assay for small molecule agonists of the p53 signaling pathway - cell viability (AID 651633; calls by dose curve; note: nearly all actives have a fitted effect of over 30% in size; note: potency is the fitted concentration of half-maximal effect)
# Method in brief: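 p53RE-bla cells were treated with compound for 16 hours at 37 C. Cytotoxicity was then measured as CellTiter-Glo luminescence after 30 min at room temperature.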
# [3] = qHTS assay for small molecules that induce genotoxicity in human embryonic kidney cells expressing luciferase-tagged ATAD5 - cell viability (AID 651634; calls by dose curve; note: nearly all actives have a fitted effect of over 25% in size; note: potency is the fitted concentration of half-maximal effect)
# Method in brief: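 Here HEK293T cells with the ATAD5 luciferase reporter are incubated with test compounds for 15.5 hr, and cytotoxicity is then gauged by measuring protease activity in live cells using fluorescence.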
# [4] = qHTS assay for small molecule disruptors of the mitochondrial membrane potential (AID 720635); note: potency is the fitted concentration of half-maximal effect
# Method in brief: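 HepG2 cells exposed to compound 1 hr at 37C, then Mito-MPS dye 30 min. Ratio read of aggregate (540/590 nm) versus monomer (490/535 nm) fluorescence.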
# [5] = qHTS assay to test for compound auto fluorescence at 590 nm (red) in HepG2 cells (AID 720674)
# Method in brief: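 Fluorescence at 590 nm emission following 540 nm excitation was recorded from HepG2 wells one hour after compound transfer, with DMSO-only wells as vehicle and Rose Bengal sodium equivalency as the scale.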
# [6] = qHTS assay to test for compound auto fluorescence at 535 nm (green) in HepG2 cells (AID 720675)
# [7] = qHTS assay to test for compound auto fluorescence at 460 nm (blue) in HEK293 cells (AID 720678)
# Method in brief: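 Auto fluorescence in the blue band was quantified as triamterene equivalency. HEK293 cells were seeded at 2,000/well, dosed after a 4-5 hr attachment, and kept overnight at 37C before the 405/460 nm reading.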
# [8] = qHTS assay to test for compound auto fluorescence at 590 nm (red) in HEK293 cells (AID 720679)
# Method in brief: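 Autofluorescence equivalency to Rose Bengal sodium, 540/590nm, in HEK293 cells exposed overnight to 23 nL compound per well.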
# [9] = qHTS assay to test for compound auto fluorescence at 535 nm (green) in HEK293 cells (AID 720680)
# [10] = qHTS assay to test for compound auto fluorescence at 460 nm (blue) in HEK293 cell free culture (AID 720681)
# Method in brief: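 Compounds were added to cell-free DMEM with 10% FBS and fluorescence read directly. The blue channel used 405 nm excitation and 460 nm emission, with triamterene as the reference fluorophore.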
# [11] = qHTS assay to test for compound auto fluorescence at 535 nm (green) in HEK293 cell free culture (AID 720682)
# Method in brief: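 Measurement is a direct plate read of green fluorescence (485 nm in, 535 nm out) after compound addition to serum-supplemented DMEM lacking cells, with fluorescein used to express intensities.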
# [12] = qHTS assay to test for compound auto fluorescence at 590 nm (red) in HEK293 cell free culture (AID 720683)
# Method in brief: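 Cell-free wells of DMEM with 10% FBS received compound, and intrinsic fluorescence was read at excitation/emission 540/590 nm. Values expressed as equivalence to Rose Bengal sodium.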
# [13] = qHTS assay to test for compound auto fluorescence at 590 nm (red) in HepG2 cell free culture (AID 720684)
# Method in brief: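 Rose Bengal sodium served as the reference for red signal. Test compounds were dispensed into serum-containing MEM (10% FBS) without cells, and plates were read at 540/590 nm.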
# [14] = qHTS assay to test for compound auto fluorescence at 460 nm (blue) in HepG2 cell free culture (AID 720685)
# Method in brief: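 Cell-free plates of MEM plus 10% FBS received 23 nL compound or DMSO vehicle; blue-channel (405/460 nm) intensity scored against triamterene as reference fluorophore.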
# [15] = qHTS assay to test for compound auto fluorescence at 535 nm (green) in HepG2 cell free culture (AID 720686)
# [16] = qHTS assay to test for compound auto fluorescence at 460 nm (blue) in HepG2 cells (AID 720687)
# Method in brief: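 HepG2 cells in MEM with 10% FBS, attached overnight at 37 C, were exposed to compound or DMSO for 1 hr at 37 C, 5% CO2. Blue fluorescence was read at 405/460 nm, with triamterene as reference fluorophore.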
# [17] = biological target: Glucocorticoid receptor (Homo sapiens) (UniProt P04150); test: qHTS assay to identify small molecule agonists of the glucocorticoid receptor (GR) signaling pathway (AID 720691; active = well fitted activation curve with a large enough effect in the signal ratio in the repeat runs, not every such curve was filed as active; the % refers to the signal ratio); details: GR-bla HeLa, beta-lactamase reporter ratio, 18 h; activation: at 62.4 µM (top of the series)
# Sequence of Glucocorticoid receptor (Homo sapiens) (P04150 whole entry, looked up): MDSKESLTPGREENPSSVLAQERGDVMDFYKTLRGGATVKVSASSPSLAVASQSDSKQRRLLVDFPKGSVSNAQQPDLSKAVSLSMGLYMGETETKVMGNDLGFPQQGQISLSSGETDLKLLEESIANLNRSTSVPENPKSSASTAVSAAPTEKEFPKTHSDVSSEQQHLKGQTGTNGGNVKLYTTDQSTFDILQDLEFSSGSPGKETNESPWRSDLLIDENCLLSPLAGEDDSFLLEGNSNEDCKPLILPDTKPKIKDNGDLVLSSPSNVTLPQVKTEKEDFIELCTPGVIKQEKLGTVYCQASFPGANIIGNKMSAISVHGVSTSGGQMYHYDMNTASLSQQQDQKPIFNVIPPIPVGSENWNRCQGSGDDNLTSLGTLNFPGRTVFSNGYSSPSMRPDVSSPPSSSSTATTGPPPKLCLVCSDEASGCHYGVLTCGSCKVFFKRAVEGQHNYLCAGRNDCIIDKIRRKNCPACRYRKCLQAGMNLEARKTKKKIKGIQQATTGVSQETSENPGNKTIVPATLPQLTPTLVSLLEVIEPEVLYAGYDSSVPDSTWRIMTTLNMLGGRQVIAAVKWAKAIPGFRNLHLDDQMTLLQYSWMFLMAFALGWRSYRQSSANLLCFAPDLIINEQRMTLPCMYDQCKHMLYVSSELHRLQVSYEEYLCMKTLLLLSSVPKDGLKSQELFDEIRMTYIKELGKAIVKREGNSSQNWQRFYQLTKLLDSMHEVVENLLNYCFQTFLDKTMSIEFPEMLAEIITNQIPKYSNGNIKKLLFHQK
# Method in brief: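 Compounds in DMSO, alongside positive controls, were added to GR-bla HeLa reporter cells and incubated 18 h at 37 C; GRE-driven beta-lactamase was detected by fluorescence after 2 h with FRET substrate at room temperature.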
# [18] = biological target: Glucocorticoid receptor (Homo sapiens) (UniProt P04150); test: qHTS assay to identify small molecule antagonists of the glucocorticoid receptor (GR) signaling pathway (AID 720692; active = well fitted inhibition curve with a large enough effect in the signal ratio in the repeat runs, not every such curve was filed as active; the % refers to the signal ratio; note: potency is the fitted concentration of half-maximal effect)
# Method in brief: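 In a 1536-well cell format, compounds were added 4 h after seeding GR-bla HeLa cells, together with dexamethasone at 5 nM final; reporter activity was measured by FRET-substrate fluorescence following 18 h at 37 C.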
# [19] = qHTS assay for small molecule disruptors of the mitochondrial membrane potential - cell viability (AID 720634; calls by dose curve;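 note: human HepG2 liver cancer cells; nearly all actives have a fitted effect of over 20% in size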)
# Method in brief: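 Viability of HepG2 cells is scored from ATP content by luminescence; cells are exposed to compound for 1 hr at 37 C and 5% CO2, then dosed with m-MPI dye before the CellTiter-Glo reagent.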
smiles,measurement,setting,value
CCOP(=O)(OCC)Oc1nc(Cl)c(Cl)cc1Cl,Potency,[1],inactive
same,Potency,[2],inactive
same,Potency,[3],inactive
same,Potency,[4],60.8 µM (active)
same,outcome,[5],inactive
same,Potency,[6],inactive
same,Potency,[7],inactive
same,outcome,[8],inactive
same,outcome,[9],inactive
same,Potency,[10],inactive
same,outcome,[11],inactive
same,outcome,[12],inactive
same,outcome,[13],inactive
same,Potency,[14],inactive
same,Potency,[15],inactive
same,Potency,[16],inactive
same,Potency,[17],inactive
same,Potency,[18],27.4 µM (active)
CCN1CCC2(CC1)COc1cc3c(cc12)N(C(=O)c1ccc(-c2ccc(-c4nnc(C)o4)cc2C)cc1)CC3,Potency,[1],inactive
same,Potency,[2],56.4 µM (active)
same,Potency,[3],56.4 µM (active)
same,Potency,[4],7.96 µM (active)
same,Potency,[6],inactive
same,Potency,[7],inactive
same,outcome,[8],inactive
same,outcome,[9],inactive
same,Potency,[10],inactive
same,outcome,[12],inactive
same,outcome,[13],inactive
same,Potency,[14],inactive
same,Potency,[15],inactive
same,Potency,[16],inactive
Cc1cc2c3c(c1)C(c1ccccc1)=N[C@@H](NC(=O)c1ccncc1)C(=O)N3CC2,Potency,[1],inactive
same,Potency,[2],inactive
same,Potency,[3],inactive
same,outcome,[5],inactive
same,Potency,[6],inactive
same,outcome,[8],inactive
same,outcome,[9],inactive
same,Potency,[10],inactive
same,outcome,[12],inactive
same,outcome,[13],inactive
same,Potency,[14],inactive
same,Potency,[15],inactive
same,Potency,[16],inactive
COC(=O)/C=C(\C)OP(=O)(OC)OC,Potency,[1],inactive
same,Potency,[2],inactive
same,Potency,[3],inactive
same,Potency,[6],inactive
same,outcome,[8],inactive
same,outcome,[9],inactive
same,Potency,[10],inactive
same,outcome,[11],inactive
same,outcome,[12],inactive
same,outcome,[13],inactive
same,Potency,[14],inactive
same,Potency,[15],inactive
same,Potency,[16],inactive
same,Potency,[17],inactive
COc1ccc(Cc2nccc3cc(OC)c(OC)cc23)cc1OC,Potency,[1],inactive
same,Potency,[2],inactive
same,Potency,[19],inactive
same,"fluorescence, relative to Rose Bengal",[5],0.593% [at 18.6 µM]
same,"fluorescence, % of fluorescein control",[6],0.0156% [at 18.6 µM]
same,"fluorescence, % of triamterene",[7],-0.311% [at 18.6 µM]
same,"fluorescence, % of fluorescent control",[8],-0.0717% [at 18.6 µM]
same,"fluorescence, % of fluorescein",[9],-0.0425% [at 18.6 µM]
same,"fluorescence, % of fluorescent control",[10],-0.0156% [at 18.6 µM]
same,"fluorescence, % of fluorescent control",[12],-0.0177% [at 18.6 µM]
same,"fluorescence, % of Rose Bengal",[13],-0.262% [at 18.6 µM]
same,"fluorescence, % of fluorescent control",[14],0.0281% [at 18.6 µM]
same,"fluorescence, % of fluorescein control",[15],-0.0438% [at 18.6 µM]
same,"fluorescence, % of fluorescent control",[16],-0.0587% [at 18.6 µM]
